In the supplement of paper PMC10338343:
± gives the standard deviation.

System: MILI (PIWIL2) piRISC loaded with L1MC piRNA (26 nt)
Test: pre-steady-state target cleavage rate (min^-1); guide: L1MC piRNA 5'p-UAACUAAAUACUAUGCAAGCUGUAGG; MIWI and MILI are mouse PIWI proteins and EfPiwi is from a freshwater sponge; tags in brackets are library labels; higher = faster piRNA-guided slicing of the target
Conditions: auxiliary factor: 500 nM mouse GTSF1
Description: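 Cleave-'n-Seq: a library of target RNAs (target site embedded in constant flanks, ACAGCATTCCGCGTTAGTGATATCCG... 5' flank; DNA-blocked outside the site) at 0.1 nM was incubated with 1 nM active mouse MILI or MIWI piRISC (synthetic 5'-monophosphorylated piRNA guide) with or without 500 nM mouse GTSF1 at 33 °C for 1 min to 16 h. Uncleaved targets were sequenced and normalised to non-target controls, and the pooled three trials were fitted to a burst-and-steady-state model to give the pre-steady-state cleavage rate (min^-1; k3 is constrained to at most 1e-4). Sequence is the target site only; target names encode pairing extent (gX:gY) and contiguous / 1-mismatch / 2-mismatch / bulge geometry. Fits with R² ≤ 0 are excluded.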

Row | Sequence | pre-steady-state target cleavage rate
1 | UCCUGCUACAGCUUGGUAAGUAUUUAGUUA | 0.131 ± 0.019
2 | UCCUCCUACAGCUUGCAUAGUUAAUAGAAA | 0.00946 ± 0.0043
3 | UCCUCGAUCAGCUUGCAUAGUAUUUAGUUA | 0.316 ± 0.017
4 | UCCUGGAUGUGCUUGCAUAGUAUUGUAGUUA | 0.0838 ± 0.018
5 | UCCUGGAUGUCCUUGCAUAGUAUUUAGUUA [g2:g19:cont:t1A] | 0.119 ± 0.018
6 | UCCUGGAUGUCCUUGCAUAGUAUUUAGAUA | 0.118 ± 0.018
7 | UCCUGGAUGUCCUAGCAUAGUAUUUACUUA | 0.0287 ± 0.0091
8 | UCCUGGAACAGCUUGCAUAGUAAUUAGUUA | 0.268 ± 0.022
9 | UCCUGGAACAGCUUGCAUAGUAUUAGUUA | 0.199 ± 0.016
10 | UCCUGGAUCAGCUUGCUUAGUAAUUAGUUA | 0.212 ± 0.022
11 | UCCUGCUACAGCUUCGAUAGUAUUUAGUAA | 0.199 ± 0.03
12 | UCCUGCUACAGCUAGCAUAGUAUAUAGUUA | 0.27 ± 0.03
13 | UCCUGGAUGAGCAUGCAUAGUAUUUUGUUA | 0.115 ± 0.025
14 | UCCUGGAUGUGCUUCAUAGUAUUUAGUUA | 0.046 ± 0.01
15 | UCCUGGAACAGCUUGCAUAGUAUUUUGUAA | 0.0402 ± 0.012
16 | UCCUGGAUGUCGUUGGCAUAGUAUUUAGUUA | 0.0621 ± 0.015
17 | UCCUCCUACAGCUUCGUUAGUAUUUAGUAA | 0.186 ± 0.026
18 | UCCUGGAUCAGCUUGGUUAGUAUUUAGUUA | 0.209 ± 0.016
19 | UCCUCCAACAGCUAGCAUAGUAUUUAGUUA | 0.25 ± 0.017
20 | UCCUGCUACAGCAUGGAUAGUAUUUAGUUA | 0.257 ± 0.021
21 | UCCUCCUACAGCUUGAAUAGUAUUUAGUUA | 0.283 ± 0.015
22 | UCCUGGAUCAGCUAGCAUAGUAUUUAGUAA | 0.219 ± 0.012

Same assay, conditions: auxiliary factor: none (no GTSF1)

Row | Sequence | pre-steady-state target cleavage rate
23 | UCCUGCUACAGCUUGGUAAGUAUUUAGUUA | 0.00591 ± 0.0018
24 | UCCUGGAUGUCGAACCAUUGUAAUUAGUUA | < 0.0001
25 | UCCUCGAUCAGCUUGCAUAGUAUUUAGUUA | 0.0102 ± 0.0027
26 | UCCUGGAUGUGCUUGCAUAGUAUUGUAGUUA | 0.0048 ± 0.0032
27 | UCCUGGAUGUCCUUGCAUAGUAUUUAGUUA [g2:g19:cont:t1A] | 0.00813 ± 0.0021
28 | UCCUGGAUGUCCUUGCAUAGUAUUUAGAUA | 0.00265 ± 0.0023
29 | UCCUGGAACAGCUUGCAUAGUAAUUAGUUA | 0.00705 ± 0.0022
30 | UCCUGGAACAGCUUGCAUAGUAUUAGUUA | 0.0037 ± 0.0023
31 | UCCUGGAUCAGCUUGCUUAGUAAUUAGUUA | 0.00689 ± 0.0022
32 | UCCUGCUACAGCUUCGAUAGUAUUUAGUAA | 0.00274 ± 0.0022
33 | UCCUGCUACAGCUAGCAUAGUAUAUAGUUA | 0.00448 ± 0.0023
34 | UCCUGGAUGUGCUUCAUAGUAUUUAGUUA | 0.00455 ± 0.002
35 | UCCUGGAUGUCGUUGGCAUAGUAUUUAGUUA | 0.0049 ± 0.003
36 | UCCUGGAUCAGCUUGGUUAGUAUUUAGUUA | 0.0137 ± 0.0033
37 | UCCUGGAUCAGCAACCAUAGUAUUUACAAA | < 0.0001
38 | UCCUCCAACAGCUAGCAUAGUAUUUAGUUA | 0.00537 ± 0.0023
39 | UCCUGCUACAGCAUGGAUAGUAUUUAGUUA | 0.00639 ± 0.0031
40 | UCCUCCUACAGCUUGAAUAGUAUUUAGUUA | 0.00723 ± 0.002
41 | UCCUGGAUCAGCUAGCAUAGUAUUUAGUAA | 0.00665 ± 0.0023
